{"source": "PubChem BioAssay (NCATS)", "key": {"[1]": {"assay": "Primary qHTS for inhibitors of nuclear receptor binding SET domain protein 2 (NSD2) in an isogenic RCH-ACV NSD2 p.E1099K mutant (9B) (AID 1645876)"}, "[2]": {"assay": "Primary qHTS for inhibitors of nuclear receptor binding SET domain protein 2 (NSD2) in an RCH-ACV wild type WT cells (2C) (AID 1645877); note: potency is the fitted concentration of half-maximal effect"}}, "note": "Records with an inconclusive call do not appear. Entries that show only a call come without a potency. Calls of active or inactive are those of the source. Calls come from the whole dose curve; as a rule, active = well fitted curve in the direction sought with a large enough effect; inconclusive = small, poorly fitted or top-dose-only effect, or another doubt; inactive = no such curve, though single readings can be large; an effect the other way counts as inactive or inconclusive. Note: nearly all actives have a fitted effect of over 70% in size.", "data": [{"smiles": "CC1CCC2(C)C(CC(O)C(O)C23CO3)C1(C)CCC1=CC(O)OC1=O", "note": "(stereo not drawn)", "values": [{"measurement": "Potency", "setting": "[1]", "value": "inactive"}, {"measurement": "Potency", "setting": "[2]", "value": "inactive"}]}, {"smiles": "C/C=C(\\C)C(=O)O[C@@H](C)[C@H]1CC[C@]2(O)C3CCC4C[C@@H](OC5CC(OC)C(OC6CC(OC)C(OC7CC(OC)C(OC8OC(C)C(OC9OC(CO)C(O)C(O)C9O)C(OC)C8O)C(C)O7)C(C)O6)C(C)O5)CC[C@]4(C)C3[C@H](O)[C@@H](O)[C@]12C", "note": "(stereo partly drawn)", "values": [{"measurement": "activity change, negative = viability loss", "setting": "[1]", "value": "-6.35% [at 9.23 µM] (inactive)"}, {"measurement": "activity change, negative = cell killing", "setting": "[2]", "value": "-1.09% [at 9.23 µM] (inactive)"}]}, {"smiles": "CC(C(=O)O)C1CCC2(C)C3C(=O)C=C4C(CCC(=O)C4(C)C)C3(C)CCC12C", "note": "(stereo not drawn)", "values": [{"measurement": "Potency", "setting": "[1]", "value": "inactive"}, {"measurement": "Potency", "setting": "[2]", "value": "inactive"}]}, {"smiles": "CC1=CC(=O)OC(C)(CC(C)(O)C(=O)O)C1", "note": "(stereo not drawn)", "values": [{"measurement": "Potency", "setting": "[1]", "value": "inactive"}, {"measurement": "Potency", "setting": "[2]", "value": "inactive"}]}, {"smiles": "C[C@@H]1C[C@H]2[C@@H]3CCC4=CC(=O)C=C[C@]4(C)[C@@]3(F)[C@@H](O)C[C@]2(C)[C@@]1(O)C(=O)COP(=O)(O)O", "values": [{"measurement": "Potency", "setting": "[1]", "value": "inactive"}, {"measurement": "Potency", "setting": "[2]", "value": "0.0916 µM (active)"}]}, {"smiles": "CC12CC34C=CC(=O)C(C)(CCC(=O)O)C3C(CC1C4)O2", "note": "(stereo not drawn)", "values": [{"measurement": "Potency", "setting": "[1]", "value": "inactive"}, {"measurement": "Potency", "setting": "[2]", "value": "inactive"}]}, {"smiles": "COC(=O)C12C(=O)C(C)=C(O)C1(C)C(C)=CC1C34CCC(OC3=O)C(C)(C)C4CCC12C", "note": "(stereo not drawn)", "values": [{"measurement": "Potency", "setting": "[1]", "value": "inactive"}, {"measurement": "Potency", "setting": "[2]", "value": "inactive"}]}, {"smiles": "CC[C@H](/C=C/[C@@H](C)[C@H]1CC[C@H]2[C@@H]3CC=C4C[C@@H](O)CC[C@]4(C)[C@H]3CC[C@]12C)C(C)C", "values": [{"measurement": "outcome", "setting": "[1]", "value": "inactive [at 4.96 µM]"}, {"measurement": "outcome", "setting": "[2]", "value": "inactive [at 4.96 µM]"}]}, {"smiles": "C/C=C/C=C/C=C/C(=O)O[C@@H]1C=C(CO)C(O)(C(=O)O)[C@@]2(C)CCCC(C)(C)[C@H]12", "note": "(stereo partly drawn)", "values": [{"measurement": "Potency", "setting": "[1]", "value": "inactive"}, {"measurement": "Potency", "setting": "[2]", "value": "inactive"}]}]}
